{"source": "PubChem BioAssay AID1347131", "about": "(National Center for Advancing Translational Sciences (NCATS), 2019)", "note": "The campaign covered roughly 410,000 compounds. About 2,000 (0.49%) were called active. Another 8% or so got no clear call; they are omitted. The entries come from a sample that favours actives as a whole. A number with no mark means an inactive call. Calls follow the shape of the full dose curve; tested in HEK293 reporter line. Potency is read from the fitted curve at half-maximal effect."}
{"assay": "qHTS Assay for Foot and Mouth Disease Virus Antivirals: Primary Screen against the MLPCN compound library; also: nearly all actives have a fitted effect of over 55% in size", "settings": "FMDV antiviral cell-based qHTS; series mostly up to 57.9 µM; activity, negative = inhibition: at the top concentration", "units": {"activity, negative = inhibition": "%"}}
{"smiles": "Cc1ccc(CSCC(=O)N(C)CC(=O)Nc2c(Cl)cccc2Cl)cc1", "activity, negative = inhibition": -31.7}
{"smiles": "Cc1ccccc1Nc1sc(C(=O)c2ccccc2)c(N)c1S(C)(=O)=O", "activity, negative = inhibition": -27.5}
{"smiles": "Cc1ccccc1OCc1n(CC(=O)OC2CC(C)CCC2C(C)C)c2ccccc2[n+]1C", "note": "(centres undefined)", "Potency": "17.8 µM (active)"}
{"smiles": "Cc1ccccc1C(c1c(C)n(C)n(-c2ccccc2)c1=O)c1c(C)n(C)n(-c2ccccc2)c1=O", "activity, negative = inhibition": -19}
{"smiles": "Cc1ccc(S(=O)(=O)Cc2cc(F)c([N+](=O)[O-])cc2[N+](=O)[O-])cc1", "Potency": "15.8 µM (active)"}
{"smiles": "CCOC(=O)c1sc2nc(CC(=O)OC)nc(N3CCN(c4ccc(OC)cc4)CC3)c2c1C", "activity, negative = inhibition": -48.5}
{"smiles": "CCC1(c2ccc(F)cc2)NC(=O)N(CC(=O)Nc2cc(S(=O)(=O)N(C)C)ccc2Cl)C1=O", "note": "(centres undefined)", "activity, negative = inhibition": -31.6}
{"smiles": "CC(=O)c1sc(NC(=O)C2COc3ccccc3O2)nc1C", "note": "(centres undefined)", "Potency": "11.2 µM (active)"}
{"smiles": "Cc1ccccc1CN1CCc2nc(N3CCN(c4ccccn4)CC3)ncc2C1", "Potency": "15.8 µM (active)"}
{"smiles": "COc1cc(/C=N/NC(N)=S)cc(Br)c1OCc1ccccc1F", "activity, negative = inhibition": -30.1}
{"smiles": "Cc1ccc2nc(-c3ccc(NC(=O)CCS(=O)(=O)c4ccccc4)cc3)sc2c1", "Potency": "10 µM (active)"}
{"smiles": "CCc1noc(C)c1C(=O)Nc1nc(-c2ccc(Cl)cc2Cl)c(C)s1", "activity, negative = inhibition": -34.7}
{"smiles": "Cc1nnsc1C(=O)N/N=C/c1ccc2ccccc2c1O", "activity, negative = inhibition": -41.2}
{"smiles": "COc1ccc2oc(=O)c(C(=O)NCCc3c(C)[nH]c4ccc(C)cc34)cc2c1", "activity, negative = inhibition": -33.4}
{"smiles": "CCOc1ccc2nc(NS(=O)(=O)c3ccc(NC(C)=O)cc3)sc2c1", "activity, negative = inhibition": 109}
{"smiles": "O=C1Nc2ccc([N+](=O)[O-])cc2OC1CCN1CCN(c2ccccc2)CC1", "note": "(centres undefined)", "activity, negative = inhibition": -30}
{"smiles": "Cc1ccc(-c2nc(CS(=O)CC(=O)N3CCN(c4ccc(F)cc4)CC3)c(C)o2)cc1", "note": "(centres undefined)", "activity, negative = inhibition": -31.4}
{"smiles": "CC(C)Oc1ccc(C(=O)Nc2ccc3oc(-c4ccncc4)nc3c2)cc1", "activity, negative = inhibition": -28.6}
{"smiles": "C[C@H](CO)N1C[C@H](C)[C@@H](CN(C)C(=O)NC2CCCCC2)Oc2c(NS(=O)(=O)c3cccs3)cccc2C1=O", "activity, negative = inhibition": 104}
{"smiles": "CC(C)C(=O)N1CCN(c2nc(-c3ccccc3)c3c(c2C#N)CCCC3)CC1", "Potency": "22.4 µM (active)"}
{"smiles": "Brc1ccccc1CN1CCN(Cc2c[nH]c3ccccc23)CC1", "activity, negative = inhibition": -41.3}
{"smiles": "COc1ccccc1NC(=O)c1c(N=Cc2cccc([N+](=O)[O-])c2)cnn1C", "activity, negative = inhibition": -31.2}
{"smiles": "CCOc1ccc(NC(=O)N(Cc2ccc(CC)cc2)Cc2cn[nH]c2-c2ccc(OC)cc2)cc1", "activity, negative = inhibition": -31.5}
{"smiles": "Cc1ccc(Cl)c(OCCN2CCc3ccccc3C2)c1", "activity, negative = inhibition": -34.8}
{"smiles": "CCOC(=O)c1cc(C)n(CC2CCC(C(=O)Nc3ccc(C(=O)OC)cc3)CC2)c1C", "note": "(centres undefined)", "activity, negative = inhibition": -31.3}
{"smiles": "CC(Sc1nc2ccccc2c(=O)n1CC1CCCO1)C(=O)N(C)c1ccccc1", "note": "(centres undefined)", "activity, negative = inhibition": -30.8}
{"smiles": "O=C(COc1ccc2c3c(c(=O)oc2c1)CCC3)N1CCN(c2ccc(F)cc2)CC1", "activity, negative = inhibition": -35.2}
{"smiles": "CC(C)Oc1ccc(C(=O)NCC(=O)N2CCN(S(=O)(=O)/C=C/c3ccccc3)CC2)cc1", "activity, negative = inhibition": -35.9}
{"smiles": "CN(c1ccccc1)S(=O)(=O)c1ccc(C(=O)NCCc2ccc(F)cc2)cc1", "activity, negative = inhibition": -32.5}
{"smiles": "CCc1nc2ccc(C(=O)Nc3cc(-c4ccccc4)ccc3OC)cn2c1N(C=O)CCC(C)C", "activity, negative = inhibition": -32.4}
{"smiles": "Cc1ccc(S(=O)(=O)N(C)CCCC(=O)Nc2cc(C)ccc2C)cc1", "activity, negative = inhibition": -34.2}
{"smiles": "CC(=O)N1CCc2c(sc3c2c(=O)n(CCc2ccccc2)c(=O)n3Cc2cccc(C)c2)C1", "activity, negative = inhibition": -40.4}
{"smiles": "Cc1sc2ncnc(NCC(c3ccco3)N3CCCC3)c2c1C", "note": "(centres undefined)", "activity, negative = inhibition": -34.6}
{"smiles": "Cc1ccn2c(/C=N/OCc3cccc(F)c3)c(-c3ccc(Cl)cc3)nc2c1", "activity, negative = inhibition": -31.2}
{"smiles": "C=CCOc1ccc(/C=C2/C(=O)ON=C2C)cc1OCC", "Potency": "31.6 µM (active)"}
{"smiles": "O=C(Nc1ccc(Cl)c(C(F)(F)F)c1)c1cc2nc(-c3ccc4c(c3)OCO4)cc(C(F)(F)F)n2n1", "activity, negative = inhibition": -21.9}
{"smiles": "O=C(Nc1ccc(NC(=O)c2cc3ccccc3o2)cc1)c1ccc2c(c1)OCCO2", "Potency": "inactive"}
{"smiles": "N#C/C(=C/c1ccc(N2CCCCC2)o1)C(=O)NCCc1c[nH]c2ccccc12", "activity, negative = inhibition": -32}
{"smiles": "O=C(OC1C2CCC1C1CN(CCc3ccccc3)CC12)c1ccccc1", "note": "(centres undefined)", "activity, negative = inhibition": -32}
{"smiles": "CC(C)c1cc(Br)ccc1OCCCN1C(=O)NC(C)(C)C1=O", "Potency": "28.2 µM (active)"}
{"smiles": "CCOc1ccc(-c2nnc3ccc(SC(C)C)nn23)cc1", "activity, negative = inhibition": -33.5}
{"smiles": "O=C(CSCc1ccc(F)cc1)N1CCN(c2ccc(F)cc2)CC1", "activity, negative = inhibition": -30.1}
{"smiles": "COc1ccc(NC(=O)CNC(=O)Cn2c(C)cc3ccccc3c2=O)cc1OC", "activity, negative = inhibition": -31.4}
{"smiles": "CCN(CC)c1ccc2cc(C(=O)NNC(=O)c3ccc(S(=O)(=O)N4CCCCC4)cc3)c(=O)oc2c1", "activity, negative = inhibition": -31}
{"smiles": "Brc1ccc(C2C3=C(Nc4ncnn42)c2ccccc2OC3c2ccncc2)cc1", "note": "(centres undefined)", "Potency": "17.8 µM (active)"}
{"smiles": "C=C(C)C(=O)N1CC2(CC(c3cccc(NC(=O)COc4ccc(Cl)cc4)c3)=NO2)C[C@@H]1C(N)=O", "note": "(some centres undefined)", "activity, negative = inhibition": -30.8}
{"smiles": "CCN(CC)CCNC(=O)COc1ccc(OC)cc1", "activity, negative = inhibition": -21.5}
{"smiles": "C=CCn1c(SCc2nc3c(c(=O)[nH]c(=O)n3CCCC)n2CCC)nnc1-c1ccccc1", "activity, negative = inhibition": -30.8}
{"smiles": "CCOC(=O)Cc1csc(NC(=O)COc2ccc(OC)cc2)n1", "activity, negative = inhibition": -34.6}
